# Screens as filed in PubChem.
# KKLEB tox = cytotoxicity in KKLEB CF airway cells, primary screen, cytotoxicity control for CF NF-kB inhibitor project, cell-based, uHTS, fluorescence assay plates; KKLEB CF airway cells viability, ATPlite luminescence, overnight; stronger effect = lower value; cells stimulated with P. aeruginosa culture filtrate; activity change (cytotoxicity), % at 5 µM; hit rate 0.36% among 360,000; AID 602141, 2011;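 active = corrected activity change at or below -50% at 5 µM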
# CF NFkB block = inhibitors of PAF-induced NF-kB signaling, primary screen, cell-based, GFP fluorescence, uHTS | inhibition, % at 5 µM | AID 588850, 2011 | KKLEB NF-kB-GFP reporter, GFP fluorescence overnight | hit rate 0.86% among 360,000;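 active = at least 50% inhibition at 5 µM, scaled per plate between neutral and stimulator controls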;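 also: PAF is a Pseudomonas aeruginosa culture filtrate used as stimulus; plate controls were PAF-stimulated DMSO wells for no effect and unstimulated DMSO wells for full effect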
# PAX8 reporter = inhibitors of PAX8-driven TPO luciferase reporter, primary screen, RMG-I cells, single concentration; SteadyGlo, 24 h; inhibition, % at 12.6 µM; hit rate 1.2% among 360,000;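 active = mean replicate inhibition at least 60% with every replicate also reaching 60%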;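 also: luciferase light reporting Pax8 driven TPO promoter activity; plate controls were median of neutral control wells for no effect and mitoxantrone controls for full effect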
# EWS-Fli inh = EWS/Fli-driven NR0B1 reporter inhibitors, primary screen, A673 cells, NR0B1 luciferase, luminescence, MLPCN library. viability-normalised. inhibition, % at 12.6 µM. hit rate 0.67% among 350,000. AID 651661, 2012;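 active = mean inhibition of at least 50% after viability correction, with every replicate also passing that limit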;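 also: firefly luciferase signal divided by Alamar Blue viability fluorescence both relative to DMSO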
# LGR2 inh = inhibitors of bursicon-induced LGR2 CRE-luciferase signal, primary screen, cell-based, HEK293, CRE-luciferase reporter, bursicon stimulation; bursicon-stimulated, 4 h; inhibition, % at 9.99 µM; hit rate 0.35% among 380,000; AID 720647, 2013;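 active = drop in luminescence signal, shown as inhibition above about 50% in the replicate tests, limit read from the data, passing the limit was not always enough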;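 also: agonist challenge used bursicon conditioned medium at about half maximal strength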
# Shn3 inh set2 = reduction of Shn3 3'UTR firefly luciferase signal, primary screen, Schnurri-3 inhibitor project, cell-based, Clone20 osteoblasts, set 2; Clone20 osteoblast Shn3 3'UTR firefly luciferase, 24 h; inhibition, % at 12.5 µM; hit rate 0.52% among 360,000;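 active = mean inhibition of at least 75% with every replicate also reaching 75%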;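 also: 0% = median of neutral control wells and 100% = pilot-screen positive control compound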
# * marks the source's active call; other numbers are inactive results; . = no result shown. A selection: hits, their analogues and other compounds. The true share with any hit is near 2%.
SMILES,KKLEB tox,CF NFkB block,PAX8 reporter,EWS-Fli inh,LGR2 inh,Shn3 inh set2
Cc1cc(C)n(-c2ccc(NN=C(C#N)C#N)cc2)n1,-1.6,76.3*,11.2,-8.2,81.9*,11.1
COC(=O)[C@@H]1[C@@H](CO)[C@@H]2Cn3c(ccc(-c4ccncc4)c3=O)[C@H]1N2S(=O)(=O)c1ccccc1F,.,.,9.2,0.0,0.6,.
C[C@H]1CN([C@@H](C)CO)C(=O)CCCn2nncc2CO[C@@H]1CN(C)C(=O)Oc1ccc2ccccc2c1,.,.,.,-4.6,4.6,.
O=C(Cc1ccccc1)N1CC2(C1)[C@H](c1ccccc1)[C@H](CO)N2Cc1cccc(F)c1,.,.,17.1,7.6,-9.0,.
CC(=NNC(=S)N1CC2CCC(CC2)C1)c1nccs1,-26.4,67.1*,-33.6,-32.3,-35.7,93.0*
Cc1cc(-c2ccccc2)cc(-c2ccccc2)[n+]1CCc1ccccc1,3.9,-12.6,84.9*,41.7,9.4,75.9
CCOc1ccc(-c2cc(C)[n+](CCc3ccc(OC)c(OC)c3)c(-c3ccc(OCC)cc3)c2)cc1,-16.3,13.7,91.8*,51.1*,26.8,19.2
CCCCCn1c(=O)c(C(=O)Nc2nc3ccccc3[nH]2)c(O)c2ccccc21,-52.0*,30.5,-1.4,-2.3,-2.1,-3.4
Cc1ccc2nc(-c3ccc(CN4CCC(n5c(=O)[nH]c6ccccc65)CC4)cc3)c(-c3ccccc3)nc2c1,.,.,64.9*,8.1,2.0,.
N#Cc1cccc(-c2ccc([C@H]3[C@H](CO)N4CCCCN(C(=O)Cc5ccccc5)C[C@@H]34)cc2)c1,.,.,-3.2,12.5,7.3,.
CCn1c(O)c(C=NCCN2CCOCC2)c(=O)n(CC)c1=S,2.1,53.7*,12.7,13.5,6.0,7.6
CC(=O)OC(C)(C)/C=C/C(=O)C(C)(O)C1C(O)CC2(C)C3CC=C4C(CC(O)C(=O)C4(C)C)C3(C)C(=O)CC12C (stereo unspecified),-83.2*,88.9*,108.4*,-3.9,89.0*,84.7
CCN(CC)c1ccc(C=C2C(=O)N(C)C(=S)N(C)C2=O)o1,2.1,-29.3,77.7*,-81.2,5.3,-39.0
COc1ccc(C#Cc2ccc([C@H]3[C@@H](CO)N4CCCCN(C(=O)Cc5ccncc5)C[C@@H]34)cc2)cc1,.,.,-21.0,.,-10.8,.
CC(=O)OC(C)(C)/C=C/C(=O)[C@](C)(O)[C@H]1[C@H](O)C[C@@]2(C)[C@@H]3CC=C4[C@H](C[C@H](O)C(=O)C4(C)C)[C@]3(C)C(=O)C[C@]12C,-85.9*,84.3*,.,.,.,97.5*
CC(O)C1C=CC=CC(=O)OC2CC3OC4C5OC5(C)CCC4(COC(=O)C4OC4(C)C(O)CO1)C2(C)C31CO1 (stereo unspecified),-21.8,83.4*,103.2*,28.7,101.2*,92.5*
CC(=O)OC[C@]12CCC(C)=C[C@H]1O[C@@H]1[C@H](O)[C@@H](OC(C)=O)[C@@]2(C)[C@]12CO2,-55.6*,104.5*,.,55.5*,103.9*,99.1*
O=[N+]([O-])c1ccccc1CCl,-0.6,-1.8,.,3.0,-1.8,-13.7
Fc1ccc(C[n+]2c(-c3ccccc3)cc(-c3ccccc3)cc2-c2ccccc2)cc1,.,.,88.6*,26.1,13.7,.
C=C1C(=O)O[C@@H]2C[C@@H](C)[C@@H]3C=CC(=O)[C@@]3(C)[C@@H](O)[C@H]12,-60.5*,88.5*,111.5*,58.4*,101.7*,98.7*
COc1ccc(-c2ccc([C@@H]3[C@@H](CO)N4CCCCN(C(=O)Cc5ccccc5)C[C@H]34)cc2)cc1,.,.,119.3*,.,0.2,.
CCN(CC)S(=O)(=O)c1ccc(NN=C(C#N)C#N)cc1,5.4,66.9*,3.3,3.9,.,-3.1
CN(C)c1ccc(C(=O)N/N=C/C23CC[C@@H](O)CC2(O)CC[C@@H]2[C@@H]3CCC3(C)C(C4=CC(=O)OC4)CCC23O)cc1 (stereo partly specified),-52.2*,21.3,-2.2,31.3,36.9,.
CCOP(=O)(CCP(=O)(OCC)OCC)OCC.C[CH2][Sn]([Cl])([Cl])[CH2]C,35.9,53.1*,92.5*,45.3,23.2,47.6
O=C(Cc1ccccn1)N1CCCCN2[C@@H](CO)[C@H](c3ccc(-c4ccc(F)cc4)cc3)[C@@H]2C1,.,.,-0.7,-1.8,-40.6,.
SMILES,KKLEB tox,CF NFkB block,PAX8 reporter,EWS-Fli inh,LGR2 inh,Shn3 inh set2
COC(=O)[C@H]1[C@H](CO)[C@H]2Cn3c(cccc3=O)[C@@H]1N2C(=O)C1CCC1,.,.,.,1.2,.,.
C/C=C/c1ccc(C2[C@H]3CNC[C@@H]2N3CC2CCCCC2)cc1 (stereo partly specified),.,.,-4.4,76.2*,-4.9,.
CCn1nc(/C=C/c2ccccc2)nc2c(=O)n(C)c(=O)nc1-2,-21.8,76.4*,94.4*,27.5,104.3*,97.8*
c1ccc2c[n+](CCCCCCCCCC[n+]3ccc4ccccc4c3)ccc2c1,.,.,81.2*,20.1,4.6,.
COc1cc2c(cc1O)C[C@H]1NCCc3cc4c(c-2c31)OCO4,16.6,-315.0,85.6*,19.6,12.3,4.4
CC(C)CC#Cc1ccc([C@@H]2[C@@H](CO)N3CCCCN(C(=O)Cc4ccccn4)C[C@H]23)cc1,.,.,1.6,-19.3,-12.4,.
Cc1ccc(C)c(NP(=O)(Oc2ccccc2)Oc2ccccc2)c1,-67.4*,97.0*,42.5,11.5,6.8,3.5
COC(=O)C[C@H]1CC[C@H]2NC[C@H](O)COC[C@@H]2O1,.,.,5.5,-0.1,-22.0,.
C/C=C/c1ccc(C2[C@@H]3CN(Cc4cccnc4)C[C@H]2N3)cc1 (stereo partly specified),.,.,1.7,7.0,-4.4,.
O=c1[nH]c(=O)n(-c2ccccc2)c(O)c1/C=C1/C(c2ccccc2)=Nc2ccccc21,-18.6,59.6*,-14.2,.,5.9,-16.4
CCCCCn1c(=O)c(C(=O)Nc2ccccc2Cl)c(O)c2ccccc21,0.4,4.1,3.4,-18.8,-0.7,-28.0
CCCN1[C@@H]2Cn3c(ccc(-c4cccc(C(=O)N(C)C)c4)c3=O)[C@H]1[C@@H](C(=O)OC)[C@@H]2CO,.,.,-13.7,-6.4,5.3,.
CC=Cc1ccc2n(c1=O)C[C@H]1[C@H](CO)[C@@H](C(=O)OC)[C@@H]2N1S(=O)(=O)c1ccccc1C (mixture of isomers),.,.,-11.0,4.1,6.1,.
O=C(c1ccc(Cl)cc1)C1CCCN(Cc2cccc3cccnc23)C1 (stereo unspecified),-1.6,25.1,6.1,2.6,20.5,-2.2
COC(=O)[C@@H]1[C@@H](CO)[C@@H]2Cn3c(ccc(C4=CCCCC4)c3=O)[C@H]1N2C(=O)Cc1ccccn1,.,.,4.4,4.4,-14.1,.
O=C(c1ccc(CNS(=O)(=O)c2ccccc2)cc1)N1CCC2(CC1)OCCO2,-2.3,3.8,.,.,.,7.6
